Screens (PubChem BioAssay)
Most compounds without a hit are left out; they make up all but 3.4% or so of the library.
Mcl1 Bid PPI: Mcl-1/Bid binding inhibitors, primary screen, biochemical, TR-FRET, 1536-well. Induced myeloid leukemia cell differentiation protein Mcl-1 (Homo sapiens), Q07820. hit rate 0.97% among 220,000. TR-FRET Mcl-1/Bid-Dy647 peptide binding. inhibition, % at 21.7 µM;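 active means compounds that cut the binding signal by more than half at the single screening dose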;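 further: His-tagged Mcl-1 with europium anti-His antibody binding Bid BH3 peptide; 0% = Mcl-1 plus peptide wells and 100% = peptide-only wells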
Target sequence (Q07820 whole entry, looked up): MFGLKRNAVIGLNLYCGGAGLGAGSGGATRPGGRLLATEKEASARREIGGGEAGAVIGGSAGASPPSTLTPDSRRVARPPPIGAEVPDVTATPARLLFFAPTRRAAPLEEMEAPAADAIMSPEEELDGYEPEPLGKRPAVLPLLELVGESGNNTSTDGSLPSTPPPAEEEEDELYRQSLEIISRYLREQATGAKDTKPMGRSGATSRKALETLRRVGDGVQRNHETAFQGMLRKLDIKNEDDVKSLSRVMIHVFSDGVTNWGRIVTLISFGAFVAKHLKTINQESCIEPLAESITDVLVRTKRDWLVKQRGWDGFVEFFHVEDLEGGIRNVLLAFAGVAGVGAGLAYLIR
Mcl1-Noxa inh: Mcl-1/Noxa binding inhibitors, primary screen, biochemical, TR-FRET, 1536-well. Induced myeloid leukemia cell differentiation protein Mcl-1 (Homo sapiens), Q07820. TR-FRET Mcl-1/Noxa peptide binding, 2 h. inhibition, % at 21.7 µM. hit rate 1.5% among 220,000. AID 1022, 2008;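 active means compounds that cut the protein-peptide binding signal by more than 50% relative to plate controls in a single-dose test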;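 further: His-tagged Mcl-1 with rhodamine Noxa BH3 peptide and terbium anti-His antibody; 0% = Mcl-1 plus Noxa peptide wells and 100% = peptide-only wells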
eIF4E 4G PPI: eIF4E–eIF4G protein interaction inhibitors, primary screen, biochemical, uHTS, TR-FRET, eIF4GI fragment; Eukaryotic translation initiation factor 4E (Mus musculus) + Eukaryotic translation …; TR-FRET eIF4E-eIF4GI(517-606) binding, 2 h; inhibition, % at 21.7 µM; hit rate 0.37% among 220,000;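 further: 0% = full FRET control wells and 100% = background wells lacking eIF4GI fragment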
14-3-3 Bad inh: inhibitors of 14-3-3 zeta/Bad binding, primary screen, biochemical, TR-FRET, bovine 14-3-3 zeta. TR-FRET 14-3-3zeta/Dy647-pBad peptide displacement, 1 h. 14-3-3 protein zeta/delta (Bos taurus), P63103. hit rate 0.71% among 220,000. AID 781, 2007. inhibition, % at 21.7 µM;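 active means inhibition above about 70%, limit read from the data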;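 further: 0% = full 14-3-3 plus peptide FRET controls and 100% = background without 14-3-3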
Target sequence (P63103 whole entry, looked up): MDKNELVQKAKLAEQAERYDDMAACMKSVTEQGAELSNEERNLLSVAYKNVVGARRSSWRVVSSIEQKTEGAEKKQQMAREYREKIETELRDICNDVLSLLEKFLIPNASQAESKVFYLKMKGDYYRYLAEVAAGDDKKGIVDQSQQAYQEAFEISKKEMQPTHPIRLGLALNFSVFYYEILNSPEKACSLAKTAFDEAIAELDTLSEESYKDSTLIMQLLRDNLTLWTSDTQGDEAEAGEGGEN
NCF1 inh: p47phox/p22phox peptide binding inhibitors, primary screen, biochemical, uHTS, NADPH oxidase regulatory subunit. Neutrophil cytosol factor 1 (Homo sapiens), P14598. fluorescence polarization, 2 h. inhibition, % at 24.7 µM. hit rate 0.53% among 220,000. AID 1274, 2008;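 further: 0% = p47phox with labelled peptide and 100% = labelled peptide alone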
Mcl-1 Bim block: inhibitors of Bim peptide binding to Mcl-1, primary screen, biochemical, bead-based flow cytometry, multiplex | AID 1009, 2008 | inhibition, % at 10 µM | Bim peptide-Mcl-1 binding | Induced myeloid leukemia cell differentiation protein Mcl-1 (Homo sapiens), Q07820 | hit rate 0.1% among 190,000; in the data active means inhibition above about 40%;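 further: 0% = no compound tracer wells and 100% = peptide blocker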
* = called active by the depositor; . = not tested or not shown; + = active, no number; [ ] = remark or other dose.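 How the source made its calls, unless noted: active means inhibition above about 30% (limit read from the data); inactive means the rest.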

SMILES	Mcl1 Bid PPI	Mcl1-Noxa inh	eIF4E 4G PPI	14-3-3 Bad inh	NCF1 inh	Mcl-1 Bim block
CC(=O)Nc1nnc(CSCc2ccccc2F)s1	2	-4	2	1	1	.
O=C(CNC(=S)N(Cc1ccccc1)Cc1ccccc1F)NCCc1ccccc1	-27	5	3	-4	2	-1
CC1=CC2=NC(=O)/C(=C\c3cc(C)n(-c4ccccc4)c3C)C(=N)N2O1	-16	14	80*[fluorescence artefact?]	-23	-7	21
O=C(O)c1ccccc1NSc1ccccc1[N+](=O)[O-]	2	22	-4	-7	-4	51*
CCOC(=O)N1CCN(C(=O)COc2ccc(Cl)cc2)CC1	3	0	-2	-12	-22	-1
CCOc1cc(/C=C(/NC(C)=O)C(=O)O)cc(Cl)c1OCc1ccc(Br)cc1	27	33	5	1	-4	.
CN(C)c1ccc(/C=N/NC(=O)c2ccc3nc[nH]c3c2)cc1	-9	16	11	0	2	.
O=C(CN1CCN(CCN2C(=O)c3cccc4cccc(c34)C2=O)CC1)c1ccc(Cl)cc1	-2	40	-1	17	-9	1
N#Cc1ccccc1Cn1c(=O)n(Cc2ccc(C(=O)NCc3ccco3)cc2)c(=O)c2ccccc21	38	-139	10	52	30*	2
COc1ccc(-n2nc(C(=O)NCC(=O)Nc3ccccn3)c3ccccc3c2=O)cc1Cl	32	-90	-14	72*	22	-1
O=C1CC(c2ccc(O)c(O)c2)Oc2c1ccc(O)c2O (stereo not given)	-86	106*	6	49	-46	.
Clc1ccc2c(N/N=C/c3ccc(Br)cc3)ccnc2c1	45	42	17	46	22	4
O=C(O)c1ccccc1Sc1c([N+](=O)[O-])cc(C(F)(F)F)cc1[N+](=O)[O-]	-23	4	1	-6	-3	0
C/C(NCc1ccccc1)=C(\C#N)C(=O)NCc1ccccc1	2	10	-4	10	-9	-1
COC(=O)c1ccc2nc(Nc3nc4c(F)cc(F)cc4s3)sc2c1	64*	81*	7	49	-62	-3
CC(=O)Nc1nonc1-c1nc2ccccc2n1N(C(C)=O)C(C)=O	-36	52*	11	12	0	2
CN(C)C(=O)CSc1nnc(Cc2ccccc2)n1CC1CCCO1 (stereo not given)	-2	3	-4	-3	2	0
CC(C)OCCCNC(=O)c1c(N)n(/N=C/c2cccs2)c2nc3ccccc3nc12	61*	32	-32	36	-64	-4
CC(OC(=O)c1cn(-c2ccccc2)nc1-c1cccnc1)C(N)=O (stereo not given)	-9	6	3	-2	.	0
O=C1c2ccccc2C(=O)c2c1cccc2N1CCCC1	-60	17	19	7	5	-2
C[C@@H](c1ncncc1F)[C@](O)(Cn1cncn1)c1ccc(F)cc1F	0	1	3	0	0	-1
Cc1cccc(C(=O)NC(=S)NNC(=O)c2cccs2)c1	-80	-32	7	-23	1	-3
COc1ccc(C(=O)Nc2ccc(S(=O)(=O)Nc3cc(C)nc(C)n3)cc2)c(OC)c1	-15	63*	3	-4	0	-4
Cc1ccccc1C(=O)N=c1c(C#N)cc2c(=O)n3cccc(C)c3nc2n1Cc1ccco1	-16	3	-3	7	-19	-3
COc1ccc(C(=O)Nc2cnn(Cc3c(F)cccc3Cl)c2)cc1OC	-25	5	-6	9	-11	.
SMILES	Mcl1 Bid PPI	Mcl1-Noxa inh	eIF4E 4G PPI	14-3-3 Bad inh	NCF1 inh	Mcl-1 Bim block
COc1cc(/C=C(\C#N)C(=O)c2c[nH]c3ccccc23)cc(OC)c1O	46	70*	25	10	-198	3
COc1ccc(OC)c(NC(=O)CN(Cc2ccccc2)S(C)(=O)=O)c1	-14	3	-1	-7	0	0
COCCNC(=O)CN(C(=O)Cn1nnc2ccccc21)c1cc(C)cc(C)c1	-10	7	-1	-8	4	0
COc1cc(NS(=O)(=O)c2ccc(NC(=S)NC(=O)/C=C/c3ccc(OC)c(OC)c3)cc2)ncn1	-74	59*	6	-11	-20	-4
CC(C)(C)NC(=O)c1ccc(C(=O)NC(C)(C)C)cc1	9	10	-1	3	0	.
CCn1c(SCC(=O)c2ccc(O)c(O)c2)nnc1-c1ccccc1	6	13	1	-1	-6	-4
COc1cccc(OC)c1C(=O)N1CCN(Cc2ccncc2)CC1	71*	2	1	46	-5	-6
O=C1/C(=C/c2ccc(O)c(O)c2)Oc2cc(O)ccc21	-83	75*	-10	6	-147	.
COc1cccc(N(CC(=O)O)S(=O)(=O)c2ccccc2)c1	18	9	3	6	-4	-1
CCOc1cccc(C2c3c(oc4ccccc4c3=O)C(=O)N2c2ccccn2)c1 (stereo not given)	6	-4	4	11	-4	-1
O=C1CN(C(=O)c2ccccc2F)c2ccccc2N1	-2	6	-1	-3	-7	2
CCOc1cc(/C=C2/SC(=S)NC2=O)ccc1OC(=O)c1ccco1	-4	57*	4	2	-22	-6
CCN(CC)CCOc1ccc(/C(=C(/Cl)c2ccccc2)c2ccccc2)cc1	12	10	14	78*	51*	0
Cc1ccc(CSc2nnc(SCC(=O)N/N=C/C=C/c3ccco3)s2)cc1	-10	18	1	-4	-11	-2
Cc1ccc(NC(=O)/C(=C\c2ccc([N+](=O)[O-])cc2)NC(=O)c2ccccc2)cc1	-13	4	-7	-9	-8	-2
Nc1nonc1C(=O)N/N=C/c1ccc(-c2cccc(C(=O)O)c2)o1	-17	12	-1	-7	-3	0
Nc1c(C(=O)N/N=C/c2ccc([N+](=O)[O-])cc2)sc2nnc(-c3ccccc3)c(-c3ccccc3)c12	-15	8	-6	2	2	.
CCN(CC)S(=O)(=O)c1ccc(C(=O)OC2CCCCC2CN(C)C)cc1 (stereo not given)	51*	-4	7	1	0	-3
CCC1CC(C)(C(=O)Nc2ccc(S(N)(=O)=O)cc2)OC1=O (stereo not given)	-18	4	2	14	+	1
C/C(=N\NC(=O)c1ccc(COc2ccccc2)cc1)c1ccncc1	-1	15	0	0	.	-1
CCOc1ccc(NC(=O)c2oc3ccccc3c2NC(=O)CC)cc1	78*	-11	7	10	-12	0
CSc1c(CC(=O)Nc2ccccc2C(F)(F)F)n(Cc2ccccc2)c2ccccc12	58*	10	1	-5	-11	7
